According to PubChem BioAssay (Tox21):
Results filed as inconclusive are left out. A number with no mark means an inactive call. The source made the active and inactive calls. Calls follow the shape of the dose curve; as a rule, active = well fitted cell-killing curve with a large enough effect in the repeat runs; inconclusive = weak or mixed curves, or effect the other way; inactive = flat fitted curve, though single readings scatter.

experiment: qHTS assay to identify small molecule antagonists of the androgen receptor (AR) signaling pathway using the MDA cell line in the presence of 0.5 nM R1881 - cell viability counter screen (AID 1259242); conditions: MDA-kb2 viability, CellTiter-Fluor protease fluorescence, 16 h; series mostly up to 92.4 µM; viability change, negative = cytotoxic: at the top concentration; also: nearly all actives have a fitted effect of over 45% in size
From the text: U.S. Tox21 Program National Center for Advancing Translational Sciences [NCATS] NIH Chemical Genomics Center [NCGC] U.S. Environmental Protection Agency [EPA] National Institutes of Environmental Health Sciences [NIEHS] National Toxicology Program [NTP] U.S. Food and Drug Administration [FDA] Tox21 Assay Overview: Androgen receptor (AR) is an important member of the nuclear receptor family. Its signaling plays a critical role in AR-dependent prostate cancer and other androgen related diseases. Considerable attention has been given in the past decades to develop methods to study and screen for the environmental chemicals that have the potential to interfere with metabolic homeostasis, reproduction, developmental and behavioral functions. Therefore AR binding assay for screening androgen antagonists can be used to identify potential endocrine disruptors. MDA-kb2 cells (from ATCC, deposited by Wilson et al.) were used to screen for AR inhibitors against Tox21 compound libraries. These cells are human breast carcinoma cells that were stably transfected with a luciferase reporter gene under control of the MMTV promoter that contains response elements for both androgen receptor (AR) and glucocorticoid receptor (GR). The current screening for identification of AR inhibitors against Tox21 libraries used lower concentration of (0.5 nM) R1881 as a stimulator. The cytotoxicity of the Tox21 compound libraries against MDA-kb2 cell line was tested by measuring live-cell protease activity using CellTiter-Fluor assay in the same wells.
Tox21 Assay Protocol Summary: MDA-kb2 cells (cells cultured without CO2) were dispensed at 3,000 cells/well in 4 uL of culture medium into white wall/solid-bottom 1536-well plates (Corning Life Sciences, Corning, NY) using a Multidrop Combi (ThermoFisher Scientific, Waltham, MA) dispenser. After the assay plates were incubated at a 37C and 0% CO2 for 5 hr, 23 nL of compounds dissolved in DMSO, positive controls or DMSO only was transferred to the assay plate by a Pintool station (Kalypsys, San Diego, CA). The transfer of compounds was followed by the addition of 1 uL of 0.5 nM (final concentration) agonist (R1881)/culture medium using a Flying Reagent Dispenser (FRD, Aurora Discovery, San Diego, CA). The plates were incubated at 37C and 0% CO2 for 16 hr. For cytotoxicity assay, 1 uL of CellTiter-Fluor reagent (Promega Corporation, Madison, WI) was added to each well using the FRD and after 30 min incubation at 37C and 0% CO2, The fluorescence intensity was measured using ViewLux plate reader (PerkinElmer, Shelton, CT).
% is scaled to controls: 0 for no effect and ±100 for the full control effect; potency is read from the fitted curve at half-maximal effect.

| SMILES | viability change, negative = cytotoxic | Potency |
| --- | --- | --- |
| CCCC(=O)OC(=O)CCC | 0.435% | – |
| CC(C)Cc1ccc(CC(=O)O)cc1 | -2.31% [at 42.5 µM] | – |
| CCCCCCC(O)CCCCCCCCCCC(=O)OC (stereo not given) | 6.84% | – |
| O=C(/C=C/c1ccc([N+](=O)[O-])cc1)c1ccccc1 | -22% | – |
| Cc1ccc(N(CCO)CCO)cc1 | 0.189% | – |
| Cc1cccc2sc(N)nc12 | -2.2% | – |
| Cc1ccc(N(CC2=NCCN2)c2cccc(O)c2)cc1 | -2.24% [at 42.5 µM] | – |
| COC(OC)OC | 0.583% | – |
| Cc1ccc2c(c1[N+](=O)[O-])C(=O)c1ccccc1C2=O | -7.86% [at 42.5 µM] | – |
| Nc1ccc(F)cc1 | 6.5% | – |
| CC[C@@H](CO)NCCN[C@@H](CC)CO | -0.922% [at 42.5 µM] | – |
| O=C(NS(=O)(=O)/C=C/c1ccccc1)c1ccc(F)cc1Cl | 2.3% | – |
| Cc1cc(CCC(=O)OCCOCCOCCOC(=O)CCc2cc(C)c(O)c(C(C)(C)C)c2)cc(C(C)(C)C)c1O | -1.22% | – |
| CC(=O)OCCC(C)CC(C)(C)C (stereo not given) | 1.34% | – |
| COC(=O)CC(C(C)=O)C(=O)OC (stereo not given) | -0.9% | – |
| CC1C(C)(C)C2=C(C(=O)CCC2)C1(C)C (stereo not given) | 2.91% | – |
| Nc1c(Cl)cc(Cl)cc1[N+](=O)[O-] | 1.59% | – |
| CC(O)Cn1cnc2c1c(=O)n(C)c(=O)n2C (stereo not given) | 1.8% [at 42.5 µM] | – |
| COc1ccc(N)c([N+](=O)[O-])c1 | -9.39% | – |
| CCC1CCC(CCC(=O)O)C1 (stereo not given) | -1.48% | – |

| SMILES | viability change, negative = cytotoxic | Potency |
| --- | --- | --- |
| O=C1OC[C@H](Cc2cccc(O)c2)[C@H]1Cc1cccc(O)c1 | -0.459% [at 42.5 µM] | – |
| CC(=O)Oc1cccc(O)c1 | 8.64% [at 42.5 µM] | – |
| CC(C(=O)O)c1ccc(C(=O)c2cccs2)cc1 (stereo not given) | -1.88% [at 42.5 µM] | – |
| CCCCCCC(O)CCOC(C)=O (stereo not given) | 1.86% [at 240 µM] | – |
| CCN(Cc1cccc(S(=O)(=O)O)c1)c1ccc(C(=C2C=CC(=[N+](CC)Cc3cccc(S(=O)(=O)O)c3)C=C2)c2ccc(O)cc2S(=O)(=O)[O-])cc1 | – | 18.6 µM (active) |
| Nc1cccc2c(N)cccc12 | -0.098% | – |
| CCCCCCCC/C=C/C(=O)O | 4.55% [at 42.5 µM] | – |
| c1ccc(CNc2ncnc3c2ncn3C2CCCCO2)cc1 (stereo not given) | 0.876% | – |
| CN1C(CSCC(F)(F)F)Nc2cc(Cl)c(S(N)(=O)=O)cc2S1(=O)=O (stereo not given) | -2.97% [at 42.5 µM] | – |
| C=Cc1ccc(OC(C)=O)cc1 | -2.15% | – |
| O=C(Nc1ccc(C(=O)O)c(O)c1)c1ccccc1 | -0.211% [at 42.5 µM] | – |
| CC(C)(O)CCc1ccccc1 | 0.483% | – |
| CC(C)(C(=O)c1cccnc1)c1cccnc1 | -0.439% [at 42.5 µM] | – |
| CC(C)COC(=O)COc1cc(Cl)c(Cl)cc1Cl | 7.73% | – |
| O=C(NC(Cc1cc(=O)[nH]c2ccccc12)C(=O)O)c1ccc(Cl)cc1 (stereo not given) | 0.227% [at 42.5 µM] | – |
| CCCCCCCCCCCCCOS(=O)(=O)O | -5.22% | – |
| CC(C)N(C)C | -0.364% | – |
| CCCCCCC(CO)CCCC (stereo not given) | -0.0651% | – |
| CCc1ccc(C)cc1 | 0.66% | – |
| C[C@@H]1C[C@H]2[C@@H]3CCC4=CC(=O)C=C[C@]4(C)[C@@]3(F)[C@@H](O)C[C@]2(C)[C@@]1(O)C(=O)COP(=O)(O)O | -2.21% | – |
